# Compound activity from PubChem BioAssay.
# Compounds with a hit are over-represented: about 7.4% of the library has one in this group of screens.
# SMN2 splice enh = enhancers of SMN2 splice variant expression; Potency, µM (doses to about 46.1 µM), for inactives: at the top dose activity change, positive = activation, actives largely listed as activators; HEK293 SMN2-luciferase splicing reporter, luminescence, 30-36 h; actives 2.8% (n = 210,000); also: % of control where 0% means no effect; nearly all actives have a fitted effect of over 55% in size
#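 HEK293 cells carry an SMN2 […]–luciferase reporter in which exon 7 inclusion puts luciferase in frame. Cells were plated 10-12 h before compound addition, then incubated 30-36 h at 37C. ONE-Glo luminescence was read; sodium butyrate at 4.5 mM final served as control.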
# Rab9 promoter act = activates the Rab9 promoter. Potency, µM (top dose mostly 9.22 µM), for inactives: at the highest dose activation, negative = inhibition, actives largely listed as activators. actives 2.8% (n = 320,000). Huh7 Rab9 promoter-luciferase reporter, luminescence, 24 h. AID 485297; also: % of control where 0% means no effect; nearly all actives have a fitted effect of over 60% in size
#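 Stable Rab9-luc Huh7, 1500 cells/well, 2 h settle; cmpd in DMSO, 24 h, 37 °C/5% CO2; luciferase reagent 10 min RT; luminescence.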
# FLuc modulator = inhibits or activates purified firefly luciferase, miR-21 counter-screen; P08659; purified FLuc, Km substrates, luminescence inhibition; Potency, µM (titrated, usually from 57.5 µM), for inactives: at the top dose activity change, negative = inhibition, hits mostly inhibitors; actives 6.9% (n = 360,000);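 also: plate controls were vehicle for no effect and reference inhibitor for full effect; nearly all actives have a fitted effect of over 55% in size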
# Target sequence (P08659 whole entry, looked up): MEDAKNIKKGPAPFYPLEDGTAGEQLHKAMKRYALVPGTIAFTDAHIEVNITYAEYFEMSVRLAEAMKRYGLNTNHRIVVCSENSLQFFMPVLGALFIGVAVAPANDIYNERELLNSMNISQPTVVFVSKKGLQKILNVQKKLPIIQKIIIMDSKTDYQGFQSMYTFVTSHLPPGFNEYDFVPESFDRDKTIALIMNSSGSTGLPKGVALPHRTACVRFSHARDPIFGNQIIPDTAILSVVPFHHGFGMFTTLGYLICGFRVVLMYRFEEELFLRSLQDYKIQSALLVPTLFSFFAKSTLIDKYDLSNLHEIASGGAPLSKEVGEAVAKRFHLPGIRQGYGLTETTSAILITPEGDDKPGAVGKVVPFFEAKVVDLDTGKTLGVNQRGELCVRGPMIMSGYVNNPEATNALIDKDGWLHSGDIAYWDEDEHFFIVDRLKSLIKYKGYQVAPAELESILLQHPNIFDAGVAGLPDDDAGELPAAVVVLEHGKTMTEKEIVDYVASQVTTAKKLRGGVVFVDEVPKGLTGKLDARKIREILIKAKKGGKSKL
#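 Purified P. pyralis luciferase (10nM final) with 10uM D-luciferin and 10uM ATP (Km levels) in 50mM Tris acetate pH 7.5, 10mM Mg acetate, 0.01% Tween-20, 0.05% BSA; qHTS 6-point titration, ~60 µM downward; luminescence read.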
# ELG1 genotox = genotoxicity induction in ELG1-luciferase HEK293T cells; Potency, µM (titrated, usually from 46 µM), inactives show top-dose activity change, positive = activation, hits mostly activators; AID 504466; actives 1.3% (n = 330,000); HEK293T ELG1-luciferase reporter, luminescence, 16 h; also: % of control where 0% means no effect; nearly all actives have a fitted effect of over 60% in size
#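 DMSO vehicle served as control against compound-treated ELG1-luciferase HEK293T cells; exposure lasted 16 hr at 37 °C and 5% CO2, followed by ONE-Glo luminescence detection after 30 min.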
# NPC1 promoter act = activates the NPC1 promoter | AID 485313 | Huh7 NPC1 promoter luciferase reporter, 24 h | actives 2.4% (n = 320,000) | Potency, µM (doses to about 9.22 µM), for the others: at the highest dose activation, hits mostly activators; also: % of control where 0% means no effect; nearly all actives have a fitted effect of over 60% in size
#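 In 1536-well qHTS, Huh7 cells harboring an NPC1 promoter–luciferase construct received compound for 24 h; activation was quantified by luminescence following luciferase reagent addition.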
# Active calls of the source: *; ? = inconclusive; nt = no result given; [ ] = remark or other dose. Calls follow the shape of the dose curve; as a rule, active = well fitted curve in the direction sought with a large enough effect; inconclusive = small, poorly fitted or top-dose-only effect, or another doubt; inactive = no such curve, though single readings can be large; an effect the other way counts as inactive or inconclusive. Potency is read from the fitted curve at half-maximal effect.
SMILES,SMN2 splice enh,Rab9 promoter act,FLuc modulator,ELG1 genotox,NPC1 promoter act
CCn1c(NCc2cccs2)nc2ccccc21,?,-4%,-13%,9%,-1%
O=C(O)c1ccc(NC(=O)c2cn(-c3ccccc3)nc2-c2ccc(F)cc2)cc1,nt,?,2.7µM*,5%,22%
COC(=O)/C=C1\S/C(=N/N=C/c2ccc(Cl)cc2)NC1=O,nt,-2%,11µM*,-1%,-3%
CCOc1ccc(NC(=O)CCc2nnc3n(C)c(=O)c4sccc4n23)cc1,0%,nt,-6%,nt,nt
COc1cc(/C=N/Nc2ccc(Cl)c(C(=O)O)c2)ccc1OC(=O)c1ccccc1F,nt,24%,17µM*,14%,?
Cc1sc(N)nc1-c1ccc2c(c1)OCCO2,nt,8%,?,2%,23%
c1ccc2c(c1)CCN(c1nc3cc4c(cc3s1)OCCO4)C2,nt,?,0.11µM*,?,?
COC(=O)Cn1cc(/C=C/c2cc[n+](C)cc2)c2ccccc21,nt,-7%,4%,-3%,-3%
O=C(Nc1nccs1)c1ccc(Br)s1,nt,4µM*,15µM*,?,?
Cc1cccc(OCCn2c(=O)n(C)c3ccccc32)c1,13µM*,1.8µM*,15µM*,6.5µM*,3.2µM*
N#C/C(=N\Nc1ccc(Br)cc1)C(=N)N1CCOCC1,?,4µM*,?,?,3.5µM*
N#Cc1cc2c(nc1SC1CC(=O)N(c3ccccc3)C1=O)CCC2 (stereo not drawn),-78%,-13%,11µM*,3%,-11%
CCOC(=O)c1nn(-c2ccc(C)cc2)c(=O)cc1OCC(=O)Nc1cccc(C)c1,nt,-6%,-1%,0%,2%
Cc1ccc(C(=O)Nc2ccc(-c3nc4ccccc4o3)cc2)cc1Cl,2%,nt,0%,nt,nt
COc1ccc2c(c1)c(=O)oc1cc(OCC(=O)NCC3CCC(C(=O)O)CC3)ccc12 (stereo not drawn),nt,1%,11µM*,11%,11%
Cc1ccc(C(=O)NC(=S)Nc2ccccc2C(F)(F)F)cc1,nt,15%,?,0%,-3%
Cc1nn(-c2ccc(N3CCCC3)nn2)c(C)c1CCC(=O)NCc1ccccc1F,nt,nt,-8%,nt,nt
CN(Cc1cn(-c2ccccc2)nc1-c1ccc(Cl)cc1)C(=O)CCC(=O)O,6%,-11%,11µM*,4%,7%
CCN(CC)c1ccc2cc(-c3nc(-c4ccccc4)no3)c(=O)oc2c1,nt,nt,6µM*,nt,nt
O=C(NC(=S)NC1CCCCC1)c1ccc(F)cc1,nt,4µM*,?,?,?
Cc1ccc(SCC(=O)Nc2ccc(-c3nc4ccccc4[nH]3)cc2)cc1,5.6µM*,?,-8%,?,?
Cc1ccc(C(=O)/C=C/c2ccc3c(c2)OCCO3)c(O)c1,nt,3.5µM*,1.1µM*,?,?
CC(C)(C)C(=O)O/N=C(\N)COc1cccc(Cl)c1,nt,-1%,17µM*,8%,3%
CNc1ncncc1-c1ccccc1OC,-9%,nt,nt,nt,nt
O=C(Nc1ccc(N2CCCC2)cc1)c1cccc(Cl)c1,nt,0.25µM*,0.67µM*,1.2µM*,0.32µM*
SMILES,SMN2 splice enh,Rab9 promoter act,FLuc modulator,ELG1 genotox,NPC1 promoter act
O=C(/C=C/NCC(=O)c1ccccc1)c1ccc(Br)cc1,11%,13%,-17%,4%,9%
CCn1cnc2cc(NCc3ccc(Br)cc3)ccc21,nt,0.71µM*,13µM*,?,3.5µM*
Cc1ccnc(NC(=O)COC(=O)c2ccc(F)cc2F)n1,nt,-1%,-1%,-1%,0%
Cc1ccc(-n2nc3ccc(NC(=O)c4oc5ccc(C)cc5c4C)cc3n2)cc1,14%,nt,-14%,nt,nt
CC(=O)c1ccc(NC(=O)CSc2nc(N3CCOCC3)nc(N3CCOCC3)n2)cc1,nt,24%,-17%,18µM*,28%
O=C(CSc1cn(CC(=O)N2CCOCC2)c2ccccc12)Nc1ccccc1F,nt,nt,0%,nt,nt
COC(=O)c1ccccc1NC(=O)CSc1nc2nc(C)cc(C)n2n1,-9%,nt,-8%,nt,nt
CC(=O)Nc1ccc(NC(=O)c2ccc3c(c2)N(Cc2cccc(Cl)c2)C(=O)c2ccccc2S3=O)cc1 (stereo not drawn),nt,nt,0%,nt,nt
CC(OC(=O)c1ccc2c(c1)OCCO2)C(=O)c1ccccc1 (stereo not drawn),nt,0.5µM*,0.85µM*,?,0.71µM*
Cc1ccc(C)c(N(C)C(=O)Cc2c(C(=O)O)[nH]c3ccc(Cl)cc23)c1,-7%,nt,?,nt,nt
COC(=O)c1cc(C(=O)N2CCN(c3cccc(C)c3C)CC2)cc([N+](=O)[O-])c1,-22%,-21%,2%,-7%,-32%
Cc1ccc(-n2[nH]c(=O)c(-c3ccccn3)c2C)cc1,nt,0.45µM*,0.3µM*,?,?
CSc1nc2sc3c(c2c(=O)n1C)CCC(C)C3 (stereo not drawn),1%,19%,13µM*,9%,2%
CCN1CCN(c2cc(C)c3cc(NC(=O)c4cc(Br)ccc4Cl)ccc3n2)CC1,8%,nt,2%,nt,nt
CC(C)(C)c1ccc(/C=C/C(=O)c2ccc(NC3=NCCCS3)cc2)cc1,-107%,-3%,15µM*,-11%,1%
CC(=O)Nc1ccc(/C=C2\CCc3ccccc3C2=O)cc1,nt,?,6.7µM*,?,3.2µM*
COc1ccccc1OCc1csc(N)n1,14%,16%,4%,-2%,-1%
Cc1ccc(Cn2ncc(Cl)c(Cl)c2=O)cc1,?,-7%,0%,-16%,-14%
Cc1[nH]c(-c2ccc3c(c2)OCO3)nc1C(=O)O,12%,-3%,?,-10%,0%
CCC(=O)NCc1csc(-c2cccs2)n1,nt,?,-8%,10%,20%
O=C(NNC(=O)c1ccc2ccccc2n1)c1ccc(O)cc1,nt,-3%,?,1%,-3%
CN(C(=O)COC(=O)c1cc2ccccc2oc1=O)C1CCCCC1,nt,nt,nt,4%,nt
CC1CCC2(CC1)NC(=O)N(CC(=O)Nc1ccc3c(c1)OCCCO3)C2=O (stereo not drawn),nt,-6%,1%,-2%,0%
Cc1ccccc1OCC(=O)N/N=C/c1ccccn1,6%,-5%,2%,-3%,-6%
CCOC(=O)c1cnc2ccc(OCC)cc2c1N1CCN(c2cccc(Cl)c2)CC1,14%,nt,-1%,nt,nt
COc1ccc(-c2nc(CNS(=O)(=O)c3cccc(F)c3)cs2)cc1,-11%,nt,-11%,nt,nt
CCCn1cc(S(=O)(=O)c2ccccc2)c(=O)c2cc(F)c(N3CCCCCC3)cc21,nt,nt,-1%,nt,nt
Cc1cc(C)cc(-n2c(SCC(N)=O)nc3c([nH]c4ccccc43)c2=O)c1,nt,nt,0%,nt,nt
Cc1ccc2cc3cc(C(=O)NC4CCCCC4)oc3nc2c1,nt,?,?,-4%,?
